V-ATPase pHluor = regulators of yeast V-ATPase proton pumping, primary screen, pHLuorin cytosolic pH fluorescence | S. cerevisiae | response, % at 10 µM | 0.37% of 350,000 active | AID 504577, 2011; in the data active = response mostly above about 7.3%, no sharp cut-off; inactive = mostly below about 5.4%; also: actives read high
Rce1 inhib = yeast Rce1p protease inhibitors, primary screen, biochemical, fluorescence, cell-free homogeneous. calls only. yeast membranes, quenched prenylated peptide cleavage fluorescence. 0.27% of 290,000 active. AID 2563, 2010. CAAX prenyl protease 2 (Saccharomyces cerevisiae (strain ATCC 204508 / S288c)), Q03530;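 active = fall in fluorescence gain of 50% or more versus controls, with final raw signal at or below 3038400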;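 also: plate controls were neutral control wells for no effect and wells lacking membranes for full effect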
Efflux pump inh = inhibitors of Candida efflux pumps in yeast, primary screen, S. cerevisiae, Nile Red, multiplex; S. cerevisiae Candida pump triplex; inhibition, % at 10 µM; 0.44% of 330,000 active;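 active = plate passing quality check with inhibition over a set limit, or well fluorescence over plate mean plus 4 SD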;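 also: Nile Red retained in pooled yeast measured as flow cytometry median fluorescence; 0% = buffer negative control and 100% = Enniatin B positive control; higher means more Nile Red kept so more efflux inhibition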
NSD2 inh = NSD2 histone methyltransferase inhibitors, primary screen, biochemical, AlphaScreen, single concentration, set 2. Histone-lysine N-methyltransferase NSD2 (Homo sapiens), O96028. NSD2 peptide methylation, 120 min. inhibition, % at 12.5 µM. 0.54% of 310,000 active; in the data active = inhibition above about 50%
NPR2 activator = human GC-B receptor activators, primary screen, HEK293 GC-B cells, cGMP TR-FRET, EC30 CNP; Atrial natriuretic peptide receptor 2 (Homo sapiens), P20594; 0% at EC30 CNP, 100% saturating CNP; activation, % at 10 µM; 0.11% of 370,000 active; AID 1920062, 2024;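 active = activation at 10 µM reaching about 35% in either raw or pattern-adjusted values, limit read from the data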
NPR1 activator = GC-A stimulated cGMP production enhancers – HEK293 GC-A cells, cGMP TR-FRET, EC30 ANP, primary screen; Atrial natriuretic peptide receptor 1 (Homo sapiens), P16066; 0% at EC30 ANP, 100% saturating ANP; activation, % at 10 µM; 0.14% of 370,000 active; AID 1671463, 2021; in the data active = activation above about 40%
VATPase regulator = yeast V-ATPase proton pumping modulators, confirmation, S. cerevisiae, pH-sensitive GFP, second cherry-pick; S. cerevisiae pHLuorin cytosolic pH, V-ATPase proton transport; response, % at 10 µM; 2% of 980 active; shares compounds with V-ATPase pHluor; AID 602197, 2012; in the data active = response above about 24%;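 also: plate controls were vehicle wells for no effect and positive control wells for full effect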
Numbers without * were called inactive; i = inactive; · = no result shown. Most compounds without a hit are left out; they make up all but 1.6% or so of the library.

SMILES	V-ATPase pHluor	Rce1 inhib	Efflux pump inh	NSD2 inh	NPR2 activator	NPR1 activator	VATPase regulator
COc1ccc(N(CC(=O)Nc2cccc3ccccc23)S(C)(=O)=O)cc1	8.5*	i	0	-1	-6	-7	-1
CCc1nc(SCC(=O)Nc2nccs2)c2oc3ccccc3c2n1	10*	i	0	1	-3	8	-1
O=[N+]([O-])c1ccc2nc(COCc3nc4ccccc4[nH]3)[nH]c2c1	·	·	·	11	-1	2	·
Cc1cc(C)n2nc(SCC(=O)NC(=O)c3ccccc3Cl)nc2n1	9.8*	·	0	0	2	2	1
Cc1c(Cl)sn(-c2ccc(Cl)cc2)c1=O	66*	·	·	-1	-4	13	61*
Cn1cc(CCC(=O)N2CCCC(C(=O)c3cccc4ccccc34)C2)cn1 (stereo not given)	0	i	0	4	4	-1	·
COCCn1c(SCC(=O)NNC(=O)c2ccccc2)nc2ccccc2c1=O	11*	i	0	1	1	-1	-2
Cc1ccc(C)c(NC(=S)N/N=C/C(C)c2ccccc2)c1 (stereo not given)	15*	i	0	24	0	2	3
COc1ccc2c(=O)cc(-c3ccccc3F)oc2c1	5.7*	i	0	0	-2	-1	-1
O=C(Nc1ccc(F)cc1Cl)c1ccc2c(=O)n3c(nc2c1)CCC3	11*	i	0	1	-1	2	0
NNC(=O)C1c2ccccc2Oc2ccccc21	2	i	0	-4	3	0	·
OCCC1CN(Cc2ccccc2OC2CCCC2)CCN1Cc1ccsc1 (stereo not given)	8.4*	i	0	1	-7	-13	-1
CCOC(=O)C1=C(C)NC(C)=C(C(=O)OCC)C1C(=O)OCC(=O)N1CCc2ccccc2C1	12*	i	0	1	-1	-3	-2
CCCCC#CC(CC)NCc1ccc(OC)cc1OC (stereo not given)	·	·	·	-1	-23	-19	·
CC1CCN(CC(=O)Nc2ccc(S(=O)(=O)N3CCCC(C)C3)cc2)CC1 (stereo not given)	3	i	1	15	1	-1	·
COc1ccc2c3n(nc2c1)CCN=C3c1cc(Cl)c(N)c(Cl)c1	-3	·	0	·	14	0	·
Cc1cc(C(=O)OCC(=O)Nc2sc3c(c2C#N)CCC(C)C3)c2ccccc2n1 (stereo not given)	13*	i	0	2	-3	-3	-3
C[C@H]1COc2cccc(N3CCCC3)c2S(=O)(=O)N1C	·	·	·	·	1	4	·
C/C(=N\Nc1ccccn1)c1cccs1	21*	i	0	4	-8	-5	3
CCOC(=O)Cn1cc(CN2C(C(=O)OC)CN(CCO)CCS2(=O)=O)nn1 (stereo not given)	·	·	·	·	5	2	·
CN(Cc1ccccc1)C(=O)OCc1cn(Cc2ccc(F)c(F)c2)nn1	·	·	·	·	7	0	·
O[C@H](COc1cccc(C(F)(F)F)c1)CN1CCC(C(O)(c2ccccc2)c2ccccc2)CC1	·	·	·	·	-7	-13	·
CN(CCC1CCOCC1)Cc1nc(Cc2ccccc2F)no1	11*	i	0	2	0	-1	-3
Cc1ccc(C(=O)NNC(=O)c2ccco2)cc1	17*	i	0	0	4	0	0
COc1ccc(C(=O)c2no[n+]([O-])c2C(=O)c2ccc(OC)cc2)cc1	3	i	0	·	2	6	·
SMILES	V-ATPase pHluor	Rce1 inhib	Efflux pump inh	NSD2 inh	NPR2 activator	NPR1 activator	VATPase regulator
NC(=O)CSc1nnc(-c2ccc3c(c2)OCO3)o1	5.5*	i	0	5	-1	-2	1
C=C(C)CSc1nnc(-c2ccc(OC)c(OC)c2)n1N	8.7*	i	0	-3	7	-2	1
COc1ccc(C2=NS(=O)(=O)N(C)C(C(=O)NC3CCCCC3)=C2)cc1	11*	i	0	·	11	5	-4
Cc1ccc(-c2nnc(Nc3ccc4c(c3)OCO4)c3ccccc23)cc1S(=O)(=O)NC(C)C	-1	i	0	-1	9	-4	·
CCC(NC(=O)c1ccc(C#CC2(O)CCCCC2)cc1)C(=O)O (stereo not given)	12*	i	0	0	5	1	-1
CCOc1ccc(N(Cc2ccc(OC)c(OC)c2)C(=O)c2ccco2)cc1	-1	i	0	4	-1	-1	·
Cc1ccc(C(=O)NNC(=S)NC(=O)c2ccco2)cc1	2	i	0	-4	1	-2	·
COC(=O)[C@H]1C[C@@]2(c3ccccc3)c3ccccc3N[C@H]2N1	·	·	·	·	0	-4	·
O=C(Cc1n[nH]c(=O)c2ccccc12)OCC(=O)c1ccc2c(c1)OCCO2	12*	i	0	14	-4	4	-1
CCCNC(=O)COC(=O)CCC(=O)c1ccc(F)cc1	-8	i	0	-2	4	-1	-1
COP(=O)(O)C(Cc1ccccc1)NC(=O)OCc1ccccc1 (stereo not given)	·	·	·	·	1	3	·
O=C(CSc1nnc(-c2ccccc2)o1)N1CCCCC1	1	i	0	-1	1	-2	-12
O=C(NC1CCCCCC1)c1ccc(OCC2CCCO2)cc1 (stereo not given)	7.8*	i	0	-4	8	1	1
Clc1cccc(/C=N/N2CCN(Cc3ccccc3)CC2)c1	14*	i	0	11	-2	4	2
CC(C)CN1C(=O)[C@@]2(CC(=O)N(C)C2c2ccccc2)c2cc(-n3cc(CN(C)C)nn3)ccc21 (stereo not given in full)	·	·	·	·	-2	6	·
COC(=O)c1c(NC(=O)COc2ccc(Cl)cc2)sc2c1CC(C)(C)NC2(C)C	2	i	0	-1	9	18	·
Cc1ccc(S(=O)(=O)N2CCOCC2)cc1NC(=O)CSc1nccn1C	-3	i	0	-4	-3	4	·

Screens: PubChem, several laboratories
